# Reference: article PMC7862700, “An all-to-all approach to the identification of sequence-specific readers for epigenetic DNA modifications on cytosine”
# Columns and labels:
# Assay in all cases: DAPPL (digital affinity profiling via proximity ligation, sequencing); 10 mM Tris-HCl pH 7.5, 50 mM NaCl, 1 mM DTT, 4% glycerol, room temperature, 30 min; GST-TFs on glutathione beads, 16-mer random dsDNA library, 0.1% formaldehyde crosslink after washing; high values mean tight binding
# [1] = molecular target: T1, FEV (Homo sapiens, UniProt Q99581 1-238); details: protein: recombinant; tags: N-terminal GST; dsDNA, one strand shown
# T1 sequence: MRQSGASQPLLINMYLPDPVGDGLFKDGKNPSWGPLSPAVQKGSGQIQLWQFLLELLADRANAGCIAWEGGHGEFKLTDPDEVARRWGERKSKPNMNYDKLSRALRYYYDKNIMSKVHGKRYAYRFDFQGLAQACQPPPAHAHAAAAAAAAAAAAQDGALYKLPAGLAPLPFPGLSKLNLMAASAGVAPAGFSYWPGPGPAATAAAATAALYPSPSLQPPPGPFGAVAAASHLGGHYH
# Procedure, shortened: (§1)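 Beads coated with glutathione captured GST-fused human transcription factors that had been expressed in yeast, and the factors were then given DNA barcodes and pooled with a tag-only sample. The pools were incubated with 200 nmole of a random double-stranded 16-mer DNA library in Tris/NaCl/DTT/glycerol buffer for 30 min at room temperature, washed, crosslinked with 0.1% formaldehyde and proximity-ligated with BsaI/T4 ligase at 37 °C for 1 h. PCR amplification and Illumina NextSeq500 sequencing came last. Binding signal is each hexamer's read frequency for a factor divided by its frequency for the tag-only sample.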
# [2] = molecular target: ETV5 (Homo sapiens, UniProt P41161 1-510); details: protein: recombinant; tags: N-terminal GST; dsDNA, one strand shown
# Chain of ETV5 (P41161 whole entry): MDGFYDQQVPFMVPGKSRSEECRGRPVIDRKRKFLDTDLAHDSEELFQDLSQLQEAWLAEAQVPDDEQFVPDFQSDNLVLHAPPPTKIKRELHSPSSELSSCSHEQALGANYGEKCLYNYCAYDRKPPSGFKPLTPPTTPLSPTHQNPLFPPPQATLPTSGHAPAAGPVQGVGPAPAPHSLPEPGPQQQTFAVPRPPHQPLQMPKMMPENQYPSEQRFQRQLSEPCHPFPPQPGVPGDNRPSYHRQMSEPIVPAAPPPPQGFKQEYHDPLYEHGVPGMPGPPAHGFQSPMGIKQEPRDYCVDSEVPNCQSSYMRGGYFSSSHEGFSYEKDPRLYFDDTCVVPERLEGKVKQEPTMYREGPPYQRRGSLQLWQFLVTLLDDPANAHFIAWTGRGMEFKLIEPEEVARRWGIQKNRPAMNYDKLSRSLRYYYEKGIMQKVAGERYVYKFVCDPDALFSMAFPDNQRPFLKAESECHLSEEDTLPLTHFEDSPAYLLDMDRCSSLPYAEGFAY
# Procedure, shortened: as §1
# [3] = molecular target: HSF1 (Homo sapiens, UniProt Q00613 1-529); details: protein: recombinant; tags: N-terminal GST; chain copies: 3; dsDNA, one strand shown
# Chain of HSF1 (Q00613 whole entry): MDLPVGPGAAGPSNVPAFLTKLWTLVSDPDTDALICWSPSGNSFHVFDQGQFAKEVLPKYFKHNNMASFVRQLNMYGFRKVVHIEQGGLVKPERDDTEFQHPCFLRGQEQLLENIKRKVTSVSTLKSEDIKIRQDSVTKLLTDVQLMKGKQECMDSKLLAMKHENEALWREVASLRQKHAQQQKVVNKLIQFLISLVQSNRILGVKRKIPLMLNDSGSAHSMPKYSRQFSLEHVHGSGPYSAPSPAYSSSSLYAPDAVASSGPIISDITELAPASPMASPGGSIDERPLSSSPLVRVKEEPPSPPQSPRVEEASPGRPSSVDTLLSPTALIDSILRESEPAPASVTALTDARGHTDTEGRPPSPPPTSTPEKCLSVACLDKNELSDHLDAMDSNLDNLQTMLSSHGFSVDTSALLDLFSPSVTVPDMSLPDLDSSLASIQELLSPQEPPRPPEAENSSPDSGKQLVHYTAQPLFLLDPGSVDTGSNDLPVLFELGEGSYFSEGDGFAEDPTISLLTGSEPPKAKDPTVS
# Procedure, shortened: as §1
# [4] = molecular target: T2, SPIC (Homo sapiens, UniProt Q8N5J4 1-248); details: protein: recombinant; tags: N-terminal GST; dsDNA, one strand shown
# T2 sequence: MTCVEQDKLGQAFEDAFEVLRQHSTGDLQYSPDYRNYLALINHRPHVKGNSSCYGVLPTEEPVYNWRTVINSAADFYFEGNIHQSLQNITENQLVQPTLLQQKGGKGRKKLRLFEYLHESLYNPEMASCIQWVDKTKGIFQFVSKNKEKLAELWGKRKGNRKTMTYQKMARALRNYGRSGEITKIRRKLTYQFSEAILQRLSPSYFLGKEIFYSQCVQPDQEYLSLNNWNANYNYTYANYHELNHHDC
# Procedure, shortened: as §1
# [5] = molecular target: ELF4 (Homo sapiens, UniProt Q99607 1-663); details: protein: recombinant; tags: N-terminal GST; dsDNA, one strand shown
# Chain of ELF4 (Q99607 whole entry): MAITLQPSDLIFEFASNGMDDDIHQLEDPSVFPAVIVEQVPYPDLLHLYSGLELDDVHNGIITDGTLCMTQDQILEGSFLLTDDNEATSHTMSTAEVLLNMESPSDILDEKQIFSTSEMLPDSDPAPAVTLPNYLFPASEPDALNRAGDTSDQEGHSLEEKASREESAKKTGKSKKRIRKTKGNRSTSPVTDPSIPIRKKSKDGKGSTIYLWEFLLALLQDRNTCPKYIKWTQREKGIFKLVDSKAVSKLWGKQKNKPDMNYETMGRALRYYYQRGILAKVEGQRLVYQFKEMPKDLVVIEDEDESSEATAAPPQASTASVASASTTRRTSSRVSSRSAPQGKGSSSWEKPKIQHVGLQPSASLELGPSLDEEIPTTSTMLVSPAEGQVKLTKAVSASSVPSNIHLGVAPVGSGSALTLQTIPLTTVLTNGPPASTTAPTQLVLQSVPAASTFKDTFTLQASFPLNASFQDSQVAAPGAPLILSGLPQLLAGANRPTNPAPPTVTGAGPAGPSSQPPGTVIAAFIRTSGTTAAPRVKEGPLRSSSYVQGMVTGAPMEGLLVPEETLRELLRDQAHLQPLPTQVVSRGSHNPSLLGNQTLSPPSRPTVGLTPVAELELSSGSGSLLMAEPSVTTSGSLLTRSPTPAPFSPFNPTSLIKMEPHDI
# Procedure, shortened: as §1
# [6] = molecular target: T3, ELK4 (Homo sapiens, UniProt P28324-2 1-405); details: protein: recombinant; tags: N-terminal GST; dsDNA, one strand shown
# T3 sequence: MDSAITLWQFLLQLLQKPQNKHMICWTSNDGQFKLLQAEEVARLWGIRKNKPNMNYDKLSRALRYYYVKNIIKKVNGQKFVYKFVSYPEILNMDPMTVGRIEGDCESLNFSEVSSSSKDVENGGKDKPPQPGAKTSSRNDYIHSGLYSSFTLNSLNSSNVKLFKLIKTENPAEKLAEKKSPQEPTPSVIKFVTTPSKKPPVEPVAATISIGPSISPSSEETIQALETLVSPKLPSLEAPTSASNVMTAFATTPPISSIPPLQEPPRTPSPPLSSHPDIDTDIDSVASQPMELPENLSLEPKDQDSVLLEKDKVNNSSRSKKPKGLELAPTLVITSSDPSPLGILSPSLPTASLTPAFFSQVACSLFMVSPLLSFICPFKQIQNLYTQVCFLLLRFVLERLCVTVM
# Procedure, shortened: as §1
# [7] = molecular target: T4, ETV2 (Homo sapiens, UniProt O00321 1-342); details: protein: recombinant; tags: N-terminal GST; dsDNA, one strand shown
# T4 sequence: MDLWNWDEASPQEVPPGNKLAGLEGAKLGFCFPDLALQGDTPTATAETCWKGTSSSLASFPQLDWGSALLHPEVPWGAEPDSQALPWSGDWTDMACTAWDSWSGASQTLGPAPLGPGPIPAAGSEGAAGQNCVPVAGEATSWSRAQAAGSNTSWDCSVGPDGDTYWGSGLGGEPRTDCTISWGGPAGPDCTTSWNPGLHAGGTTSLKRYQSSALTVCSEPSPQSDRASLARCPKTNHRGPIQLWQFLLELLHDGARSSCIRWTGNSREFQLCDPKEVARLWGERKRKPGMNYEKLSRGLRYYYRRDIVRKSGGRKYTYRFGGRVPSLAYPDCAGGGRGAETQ
# Procedure, shortened: as §1
# [8] = molecular target: T5, ELF3 (Homo sapiens, UniProt P78545 1-371); details: protein: recombinant; tags: N-terminal GST; dsDNA, one strand shown
# T5 sequence: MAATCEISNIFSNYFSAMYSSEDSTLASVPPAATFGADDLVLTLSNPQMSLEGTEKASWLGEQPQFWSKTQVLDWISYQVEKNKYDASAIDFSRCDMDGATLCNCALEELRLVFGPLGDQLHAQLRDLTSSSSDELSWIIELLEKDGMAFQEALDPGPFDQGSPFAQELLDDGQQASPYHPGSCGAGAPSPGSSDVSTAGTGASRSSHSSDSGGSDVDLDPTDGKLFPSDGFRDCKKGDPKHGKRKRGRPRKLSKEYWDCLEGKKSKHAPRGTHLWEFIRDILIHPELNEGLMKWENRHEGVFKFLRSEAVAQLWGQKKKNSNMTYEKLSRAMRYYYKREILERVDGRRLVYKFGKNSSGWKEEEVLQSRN
# Procedure, shortened: as §1
# [9] = molecular target: CRX (Homo sapiens, UniProt O43186 1-299); details: protein: recombinant; tags: N-terminal GST; dsDNA, one strand shown
# Chain of CRX (O43186 whole entry): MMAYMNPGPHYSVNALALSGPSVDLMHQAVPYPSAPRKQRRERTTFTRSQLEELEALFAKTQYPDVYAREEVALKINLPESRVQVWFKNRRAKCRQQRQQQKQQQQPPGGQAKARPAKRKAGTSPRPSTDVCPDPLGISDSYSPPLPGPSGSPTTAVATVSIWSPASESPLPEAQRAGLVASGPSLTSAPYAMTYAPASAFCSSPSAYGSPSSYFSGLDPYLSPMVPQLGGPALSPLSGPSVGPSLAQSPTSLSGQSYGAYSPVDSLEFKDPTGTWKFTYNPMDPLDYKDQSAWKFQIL
# Procedure, shortened: as §1
# [10] = molecular target: ETV1 (Homo sapiens, UniProt P50549 1-477); details: protein: recombinant; tags: N-terminal GST; dsDNA, one strand shown
# Chain of ETV1 (P50549 whole entry): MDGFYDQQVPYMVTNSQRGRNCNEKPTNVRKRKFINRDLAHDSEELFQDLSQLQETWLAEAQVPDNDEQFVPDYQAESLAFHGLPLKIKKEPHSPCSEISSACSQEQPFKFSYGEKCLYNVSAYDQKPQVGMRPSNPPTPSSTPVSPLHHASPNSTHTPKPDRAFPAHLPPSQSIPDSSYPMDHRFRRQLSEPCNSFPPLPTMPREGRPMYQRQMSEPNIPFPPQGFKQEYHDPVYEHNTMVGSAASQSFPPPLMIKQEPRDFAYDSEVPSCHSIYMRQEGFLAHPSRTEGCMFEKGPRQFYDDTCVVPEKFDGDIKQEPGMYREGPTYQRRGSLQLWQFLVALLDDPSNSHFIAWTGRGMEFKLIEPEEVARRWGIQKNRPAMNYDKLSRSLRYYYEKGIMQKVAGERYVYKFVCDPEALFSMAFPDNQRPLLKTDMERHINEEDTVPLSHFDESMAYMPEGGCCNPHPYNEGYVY
# Procedure, shortened: as §1
# [11] = molecular target: T6, ERF (Homo sapiens, UniProt P50548 1-548); details: protein: recombinant; tags: N-terminal GST; dsDNA, one strand shown
# T6 sequence: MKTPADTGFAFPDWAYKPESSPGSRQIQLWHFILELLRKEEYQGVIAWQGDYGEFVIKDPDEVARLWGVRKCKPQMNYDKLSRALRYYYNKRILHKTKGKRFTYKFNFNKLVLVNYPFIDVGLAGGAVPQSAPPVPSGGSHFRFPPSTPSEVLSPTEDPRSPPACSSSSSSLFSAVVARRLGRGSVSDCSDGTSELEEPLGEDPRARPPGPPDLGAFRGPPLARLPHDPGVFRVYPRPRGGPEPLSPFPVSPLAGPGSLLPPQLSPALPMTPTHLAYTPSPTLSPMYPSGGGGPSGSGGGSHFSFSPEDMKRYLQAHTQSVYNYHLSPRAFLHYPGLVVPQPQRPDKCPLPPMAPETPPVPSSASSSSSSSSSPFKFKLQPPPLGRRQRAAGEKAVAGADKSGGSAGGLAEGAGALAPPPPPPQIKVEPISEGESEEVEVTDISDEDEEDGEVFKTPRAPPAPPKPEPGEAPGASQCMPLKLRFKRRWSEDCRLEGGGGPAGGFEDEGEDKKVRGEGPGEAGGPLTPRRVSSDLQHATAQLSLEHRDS
# Procedure, shortened: as §1
# [12] = molecular target: T7, ETV3L (Homo sapiens, UniProt Q6ZN32 1-361); details: protein: recombinant; tags: N-terminal GST; dsDNA, one strand shown
# T7 sequence: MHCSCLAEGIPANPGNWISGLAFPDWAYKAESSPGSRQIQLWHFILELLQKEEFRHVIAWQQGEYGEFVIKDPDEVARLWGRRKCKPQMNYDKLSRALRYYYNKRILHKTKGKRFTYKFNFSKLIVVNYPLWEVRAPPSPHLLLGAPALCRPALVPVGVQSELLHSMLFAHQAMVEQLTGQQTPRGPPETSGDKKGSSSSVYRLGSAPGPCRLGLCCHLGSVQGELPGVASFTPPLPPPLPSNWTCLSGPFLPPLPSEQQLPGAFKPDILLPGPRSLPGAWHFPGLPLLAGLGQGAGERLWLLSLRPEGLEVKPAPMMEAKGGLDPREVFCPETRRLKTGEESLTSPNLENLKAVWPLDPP
# Procedure, shortened: as §1
# [13] = molecular target: T8, ETS2 (Homo sapiens, UniProt P15036 1-469); details: protein: recombinant; tags: N-terminal GST; dsDNA, one strand shown
# T8 sequence: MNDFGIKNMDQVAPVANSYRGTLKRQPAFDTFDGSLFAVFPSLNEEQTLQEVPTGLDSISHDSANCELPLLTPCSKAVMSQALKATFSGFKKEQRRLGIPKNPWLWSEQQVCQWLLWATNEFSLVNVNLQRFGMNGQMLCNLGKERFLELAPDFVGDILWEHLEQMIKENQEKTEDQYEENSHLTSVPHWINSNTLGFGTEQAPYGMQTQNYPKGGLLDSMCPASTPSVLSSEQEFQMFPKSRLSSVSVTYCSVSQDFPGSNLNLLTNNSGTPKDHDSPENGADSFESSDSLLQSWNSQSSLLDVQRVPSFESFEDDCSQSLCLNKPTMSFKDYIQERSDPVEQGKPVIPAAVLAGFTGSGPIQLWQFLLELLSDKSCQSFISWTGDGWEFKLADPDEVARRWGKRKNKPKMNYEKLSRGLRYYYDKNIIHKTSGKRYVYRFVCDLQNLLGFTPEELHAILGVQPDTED
# Procedure, shortened: as §1
# [14] = molecular target: T9, SPDEF (Homo sapiens, UniProt O95238 1-335); details: protein: recombinant; tags: N-terminal GST; dsDNA, one strand shown
# T9 sequence: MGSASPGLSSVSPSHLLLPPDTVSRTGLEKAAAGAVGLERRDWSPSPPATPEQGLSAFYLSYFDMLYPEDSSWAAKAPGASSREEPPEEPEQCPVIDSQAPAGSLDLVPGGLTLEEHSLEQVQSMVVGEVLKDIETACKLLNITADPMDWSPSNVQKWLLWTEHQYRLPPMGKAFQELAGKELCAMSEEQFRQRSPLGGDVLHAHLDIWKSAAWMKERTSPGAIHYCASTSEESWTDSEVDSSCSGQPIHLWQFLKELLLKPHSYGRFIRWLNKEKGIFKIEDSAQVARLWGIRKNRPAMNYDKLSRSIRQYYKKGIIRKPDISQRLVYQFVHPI
# Procedure, shortened: as §1
# [15] = molecular target: T10, ETV7 (Homo sapiens, UniProt Q9Y603 1-341); details: protein: recombinant; tags: N-terminal GST; dsDNA, one strand shown
# T10 sequence: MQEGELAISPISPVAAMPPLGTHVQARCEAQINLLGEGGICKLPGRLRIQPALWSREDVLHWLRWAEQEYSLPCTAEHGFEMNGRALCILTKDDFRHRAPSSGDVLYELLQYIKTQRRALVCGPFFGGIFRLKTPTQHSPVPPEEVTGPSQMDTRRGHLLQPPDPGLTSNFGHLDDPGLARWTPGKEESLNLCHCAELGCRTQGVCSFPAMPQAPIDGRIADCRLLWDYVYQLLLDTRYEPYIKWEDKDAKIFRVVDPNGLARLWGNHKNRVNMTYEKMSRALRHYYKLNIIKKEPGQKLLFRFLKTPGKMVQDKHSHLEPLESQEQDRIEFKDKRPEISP
# Procedure, shortened: as §1
# [16] = molecular target: T11, ELF5 (Homo sapiens, UniProt Q9UKW6-2 1-255); details: protein: recombinant; tags: N-terminal GST; dsDNA, one strand shown
# T11 sequence: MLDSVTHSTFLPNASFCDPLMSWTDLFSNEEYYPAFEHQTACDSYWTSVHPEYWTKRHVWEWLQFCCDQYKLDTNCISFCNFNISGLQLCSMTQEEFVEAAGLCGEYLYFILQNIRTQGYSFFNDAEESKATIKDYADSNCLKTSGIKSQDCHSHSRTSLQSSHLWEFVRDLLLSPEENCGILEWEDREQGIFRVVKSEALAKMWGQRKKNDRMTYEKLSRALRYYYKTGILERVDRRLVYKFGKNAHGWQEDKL
# Procedure, shortened: as §1
# [17] = molecular target: T12, ETV3 (Homo sapiens, UniProt P41162-2 1-143); details: protein: recombinant; tags: N-terminal GST; dsDNA, one strand shown
# T12 sequence: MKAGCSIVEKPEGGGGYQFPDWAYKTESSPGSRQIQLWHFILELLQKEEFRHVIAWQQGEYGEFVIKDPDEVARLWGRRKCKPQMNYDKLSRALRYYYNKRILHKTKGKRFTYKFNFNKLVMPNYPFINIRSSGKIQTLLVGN
# Procedure, shortened: as §1
# [18] = molecular target: ETV6 (Homo sapiens, UniProt P41212 1-452); details: protein: recombinant; tags: N-terminal GST; dsDNA, one strand shown
# Chain of ETV6 (P41212 whole entry): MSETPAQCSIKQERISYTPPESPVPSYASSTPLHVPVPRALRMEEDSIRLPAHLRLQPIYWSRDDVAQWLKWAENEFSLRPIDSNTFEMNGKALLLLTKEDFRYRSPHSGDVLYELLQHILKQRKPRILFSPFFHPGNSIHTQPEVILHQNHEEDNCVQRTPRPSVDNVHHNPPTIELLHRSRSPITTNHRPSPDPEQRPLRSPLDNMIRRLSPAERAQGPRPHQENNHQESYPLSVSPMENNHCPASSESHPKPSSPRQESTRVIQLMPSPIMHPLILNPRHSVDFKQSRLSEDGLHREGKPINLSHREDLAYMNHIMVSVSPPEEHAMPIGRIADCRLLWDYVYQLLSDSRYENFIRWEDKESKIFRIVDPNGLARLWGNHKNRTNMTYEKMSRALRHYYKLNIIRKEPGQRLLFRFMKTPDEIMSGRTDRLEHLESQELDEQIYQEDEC
# Procedure, shortened: as §1
sequence,measurement,setting,value
TGCTAG,binding signal,[1],"1.15 fold enrichment (6-mer frequency, TF over GST control)"
same,binding signal,[2],"1.3 fold enrichment (6-mer frequency, TF over GST control)"
same,binding signal,[3],"1.94 fold enrichment (6-mer frequency, TF over GST control)"
same,binding signal,[4],"1.17 fold enrichment (6-mer frequency, TF over GST control)"
same,binding signal,[5],"1.19 fold enrichment (6-mer frequency, TF over GST control)"
same,binding signal,[6],"1.26 fold enrichment (6-mer frequency, TF over GST control)"
same,binding signal,[7],"1.01 fold enrichment (6-mer frequency, TF over GST control)"
same,binding signal,[8],"1.34 fold enrichment (6-mer frequency, TF over GST control)"
same,binding signal,[9],"1.21 fold enrichment (6-mer frequency, TF over GST control)"
same,binding signal,[10],"1.17 fold enrichment (6-mer frequency, TF over GST control)"
same,binding signal,[11],"1.21 fold enrichment (6-mer frequency, TF over GST control)"
same,binding signal,[12],"1.29 fold enrichment (6-mer frequency, TF over GST control)"
same,binding signal,[13],"1.04 fold enrichment (6-mer frequency, TF over GST control)"
same,binding signal,[14],"1.09 fold enrichment (6-mer frequency, TF over GST control)"
same,binding signal,[15],"1.16 fold enrichment (6-mer frequency, TF over GST control)"
same,binding signal,[16],"1.09 fold enrichment (6-mer frequency, TF over GST control)"
same,binding signal,[17],"1.13 fold enrichment (6-mer frequency, TF over GST control)"
same,binding signal,[18],"1.05 fold enrichment (6-mer frequency, TF over GST control)"
